# From paper PMC7862700, “An all-to-all approach to the identification of sequence-specific readers for epigenetic DNA modifications on cytosine”
# Tests used:
# Assay in all cases: DAPPL (digital affinity profiling via proximity ligation, sequencing); 10 mM Tris-HCl pH 7.5, 50 mM NaCl, 1 mM DTT, 4% glycerol, room temperature, 30 min; GST-TFs on glutathione beads, 16-mer random dsDNA library, 0.1% formaldehyde crosslink after washing; high values mean tight binding
# FLI1 = target: T1, FLI1 (Homo sapiens, UniProt Q01543 1-452); details: protein: recombinant; tags: N-terminal GST; dsDNA, one strand shown
# T1 sequence: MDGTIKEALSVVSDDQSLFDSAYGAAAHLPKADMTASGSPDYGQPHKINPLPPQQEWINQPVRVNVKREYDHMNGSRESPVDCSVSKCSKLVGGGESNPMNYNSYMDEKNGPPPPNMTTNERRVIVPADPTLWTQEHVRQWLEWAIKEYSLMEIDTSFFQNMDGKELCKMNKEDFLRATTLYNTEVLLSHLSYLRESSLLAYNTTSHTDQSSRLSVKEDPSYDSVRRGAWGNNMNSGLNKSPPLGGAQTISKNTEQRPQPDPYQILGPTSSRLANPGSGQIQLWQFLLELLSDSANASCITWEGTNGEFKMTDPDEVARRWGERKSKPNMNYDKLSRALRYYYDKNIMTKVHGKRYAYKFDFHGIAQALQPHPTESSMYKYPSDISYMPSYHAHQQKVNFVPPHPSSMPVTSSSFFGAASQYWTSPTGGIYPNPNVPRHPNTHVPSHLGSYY
# In short: (§1)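 Beads coated with glutathione captured GST-fused human transcription factors that had been expressed in yeast, and the factors were then given DNA barcodes and pooled with a tag-only sample. The pools were incubated with 200 nmole of a random double-stranded 16-mer DNA library in Tris/NaCl/DTT/glycerol buffer for 30 min at room temperature, washed, crosslinked with 0.1% formaldehyde and proximity-ligated with BsaI/T4 ligase at 37 °C for 1 h. PCR amplification and Illumina NextSeq500 sequencing came last. Binding signal is each hexamer's read frequency for a factor divided by its frequency for the tag-only sample.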
# GABPA = target: T2, GABPA (Homo sapiens, UniProt Q06546 1-454); details: protein: recombinant; tags: N-terminal GST; dsDNA, one strand shown
# T2 sequence: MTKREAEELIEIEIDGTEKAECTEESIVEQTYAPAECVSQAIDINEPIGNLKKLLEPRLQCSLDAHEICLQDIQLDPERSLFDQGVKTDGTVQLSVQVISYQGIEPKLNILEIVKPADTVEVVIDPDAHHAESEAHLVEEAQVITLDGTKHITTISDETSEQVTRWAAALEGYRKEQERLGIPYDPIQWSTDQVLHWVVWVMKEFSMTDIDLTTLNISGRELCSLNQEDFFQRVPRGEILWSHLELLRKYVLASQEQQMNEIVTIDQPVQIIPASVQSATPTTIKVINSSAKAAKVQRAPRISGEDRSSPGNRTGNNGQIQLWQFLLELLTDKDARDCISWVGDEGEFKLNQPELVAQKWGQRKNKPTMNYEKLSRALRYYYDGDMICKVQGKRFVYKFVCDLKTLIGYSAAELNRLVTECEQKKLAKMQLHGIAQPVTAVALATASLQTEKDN
# In short: as §1
# ELF1 = ELF1 (Homo sapiens, UniProt P32519 1-619); details: protein: recombinant; tags: N-terminal GST; dsDNA, one strand shown
# In short: as §1
# SPI1 = SPI1 (Homo sapiens, UniProt P17947 1-270); details: protein: recombinant; tags: N-terminal GST; dsDNA, one strand shown
# In short: as §1
# SPIB = SPIB (Homo sapiens, UniProt Q01892 1-262); details: protein: recombinant; tags: N-terminal GST; dsDNA, one strand shown
# In short: as §1
# ELK3 = target: T3, ELK3 (Homo sapiens, UniProt P41970 1-407); details: protein: recombinant; tags: N-terminal GST; dsDNA, one strand shown
# T3 sequence: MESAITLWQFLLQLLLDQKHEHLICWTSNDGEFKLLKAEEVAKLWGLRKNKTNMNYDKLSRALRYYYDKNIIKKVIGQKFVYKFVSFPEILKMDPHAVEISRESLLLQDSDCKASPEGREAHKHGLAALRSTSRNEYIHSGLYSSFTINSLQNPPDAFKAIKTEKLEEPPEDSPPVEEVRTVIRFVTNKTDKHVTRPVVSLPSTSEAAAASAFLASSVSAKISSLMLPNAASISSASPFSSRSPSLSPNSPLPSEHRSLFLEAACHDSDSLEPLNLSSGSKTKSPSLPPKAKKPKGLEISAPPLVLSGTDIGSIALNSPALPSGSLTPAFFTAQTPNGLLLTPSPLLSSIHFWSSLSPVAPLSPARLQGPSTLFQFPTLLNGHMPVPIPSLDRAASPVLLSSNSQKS
# In short: as §1
# ETV5 = ETV5 (Homo sapiens, UniProt P41161 1-510); details: protein: recombinant; tags: N-terminal GST; dsDNA, one strand shown
# In short: as §1
# HSF1 = HSF1 (Homo sapiens, UniProt Q00613 1-529); details: protein: recombinant; tags: N-terminal GST; chain copies: 3; dsDNA, one strand shown
# In short: as §1
# SPIC = target: T4, SPIC (Homo sapiens, UniProt Q8N5J4 1-248); details: protein: recombinant; tags: N-terminal GST; dsDNA, one strand shown
# T4 sequence: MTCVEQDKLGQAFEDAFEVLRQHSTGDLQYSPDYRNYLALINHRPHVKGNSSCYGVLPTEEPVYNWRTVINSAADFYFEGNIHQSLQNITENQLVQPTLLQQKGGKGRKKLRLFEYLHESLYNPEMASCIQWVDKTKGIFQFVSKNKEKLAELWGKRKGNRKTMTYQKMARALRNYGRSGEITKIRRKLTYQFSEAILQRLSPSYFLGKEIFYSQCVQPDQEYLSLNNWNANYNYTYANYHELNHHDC
# In short: as §1
# ELF4 = ELF4 (Homo sapiens, UniProt Q99607 1-663); details: protein: recombinant; tags: N-terminal GST; dsDNA, one strand shown
# In short: as §1
# ETV2 = target: T5, ETV2 (Homo sapiens, UniProt O00321 1-342); details: protein: recombinant; tags: N-terminal GST; dsDNA, one strand shown
# T5 sequence: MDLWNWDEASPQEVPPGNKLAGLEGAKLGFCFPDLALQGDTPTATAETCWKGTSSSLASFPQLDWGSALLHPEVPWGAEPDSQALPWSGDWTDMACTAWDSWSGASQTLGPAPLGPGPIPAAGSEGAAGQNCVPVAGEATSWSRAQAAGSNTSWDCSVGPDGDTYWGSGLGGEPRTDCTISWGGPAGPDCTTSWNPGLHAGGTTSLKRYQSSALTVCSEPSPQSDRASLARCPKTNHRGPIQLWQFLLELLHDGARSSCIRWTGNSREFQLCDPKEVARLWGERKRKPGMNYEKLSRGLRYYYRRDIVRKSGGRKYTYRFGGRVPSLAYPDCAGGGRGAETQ
# In short: as §1
# ELF3 = target: T6, ELF3 (Homo sapiens, UniProt P78545 1-371); details: protein: recombinant; tags: N-terminal GST; dsDNA, one strand shown
# T6 sequence: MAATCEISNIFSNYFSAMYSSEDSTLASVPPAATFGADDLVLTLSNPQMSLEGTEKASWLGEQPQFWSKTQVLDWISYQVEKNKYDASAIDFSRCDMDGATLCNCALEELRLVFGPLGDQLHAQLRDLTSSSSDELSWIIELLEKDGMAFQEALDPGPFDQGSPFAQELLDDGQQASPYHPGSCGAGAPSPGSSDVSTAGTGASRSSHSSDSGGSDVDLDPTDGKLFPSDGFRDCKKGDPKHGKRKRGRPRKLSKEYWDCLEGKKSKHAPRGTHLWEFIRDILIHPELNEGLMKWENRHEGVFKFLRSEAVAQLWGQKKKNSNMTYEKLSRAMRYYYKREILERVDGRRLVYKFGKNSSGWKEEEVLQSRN
# In short: as §1
# CRX = CRX (Homo sapiens, UniProt O43186 1-299); details: protein: recombinant; tags: N-terminal GST; dsDNA, one strand shown
# In short: as §1
# Sequence of ELF1 (P32519 whole entry): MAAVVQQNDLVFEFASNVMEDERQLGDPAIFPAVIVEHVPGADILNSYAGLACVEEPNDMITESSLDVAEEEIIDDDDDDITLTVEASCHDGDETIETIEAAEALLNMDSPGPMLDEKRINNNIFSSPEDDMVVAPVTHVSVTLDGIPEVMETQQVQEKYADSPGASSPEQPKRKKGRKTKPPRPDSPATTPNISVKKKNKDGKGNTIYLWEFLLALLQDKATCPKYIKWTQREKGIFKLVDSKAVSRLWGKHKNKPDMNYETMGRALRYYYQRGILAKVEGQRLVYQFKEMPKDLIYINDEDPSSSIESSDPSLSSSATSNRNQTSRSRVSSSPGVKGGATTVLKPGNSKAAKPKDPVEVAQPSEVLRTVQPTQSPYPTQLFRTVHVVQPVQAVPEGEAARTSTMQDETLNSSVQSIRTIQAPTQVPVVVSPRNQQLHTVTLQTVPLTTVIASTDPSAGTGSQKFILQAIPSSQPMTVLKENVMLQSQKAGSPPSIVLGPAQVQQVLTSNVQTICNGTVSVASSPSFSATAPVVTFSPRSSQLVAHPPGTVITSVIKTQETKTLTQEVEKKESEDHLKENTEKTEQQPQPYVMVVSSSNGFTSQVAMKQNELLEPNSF
# Sequence of ETV5 (P41161 whole entry): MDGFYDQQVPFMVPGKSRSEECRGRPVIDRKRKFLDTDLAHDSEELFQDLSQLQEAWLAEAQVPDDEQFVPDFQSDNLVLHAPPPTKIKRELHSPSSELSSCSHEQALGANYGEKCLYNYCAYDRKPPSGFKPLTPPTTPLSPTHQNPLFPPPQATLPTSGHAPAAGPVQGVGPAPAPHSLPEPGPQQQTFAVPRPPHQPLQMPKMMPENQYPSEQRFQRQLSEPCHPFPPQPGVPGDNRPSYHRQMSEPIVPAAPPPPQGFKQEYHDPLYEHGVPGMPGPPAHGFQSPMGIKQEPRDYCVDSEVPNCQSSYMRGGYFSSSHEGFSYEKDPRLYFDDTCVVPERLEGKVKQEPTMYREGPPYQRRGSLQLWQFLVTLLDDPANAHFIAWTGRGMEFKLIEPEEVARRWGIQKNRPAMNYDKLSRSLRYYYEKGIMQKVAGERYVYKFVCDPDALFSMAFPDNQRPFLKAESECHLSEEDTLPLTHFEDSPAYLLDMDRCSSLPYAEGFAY
# Sequence of HSF1 (Q00613 whole entry): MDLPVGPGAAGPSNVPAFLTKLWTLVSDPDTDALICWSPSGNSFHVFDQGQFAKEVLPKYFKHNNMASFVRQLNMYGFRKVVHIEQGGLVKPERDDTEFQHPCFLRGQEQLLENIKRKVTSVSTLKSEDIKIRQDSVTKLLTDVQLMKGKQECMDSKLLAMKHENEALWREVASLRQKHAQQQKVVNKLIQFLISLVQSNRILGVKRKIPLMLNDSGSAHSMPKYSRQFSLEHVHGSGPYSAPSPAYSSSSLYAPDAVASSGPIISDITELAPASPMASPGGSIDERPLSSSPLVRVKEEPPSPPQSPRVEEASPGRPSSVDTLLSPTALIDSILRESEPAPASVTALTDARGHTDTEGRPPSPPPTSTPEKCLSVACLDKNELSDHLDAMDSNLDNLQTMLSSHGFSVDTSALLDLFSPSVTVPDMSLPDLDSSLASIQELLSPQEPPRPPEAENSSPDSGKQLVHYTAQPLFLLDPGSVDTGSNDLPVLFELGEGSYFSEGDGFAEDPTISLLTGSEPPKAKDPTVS
# Sequence of SPIB (Q01892 whole entry): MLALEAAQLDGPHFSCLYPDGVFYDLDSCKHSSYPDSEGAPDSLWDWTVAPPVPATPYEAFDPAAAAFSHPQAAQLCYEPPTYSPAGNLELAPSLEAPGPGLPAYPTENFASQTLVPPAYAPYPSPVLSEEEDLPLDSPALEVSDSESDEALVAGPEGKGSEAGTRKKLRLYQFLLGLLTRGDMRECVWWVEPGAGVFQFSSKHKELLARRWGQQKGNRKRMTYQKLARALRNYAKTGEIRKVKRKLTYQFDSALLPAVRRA
# Sequence of CRX (O43186 whole entry): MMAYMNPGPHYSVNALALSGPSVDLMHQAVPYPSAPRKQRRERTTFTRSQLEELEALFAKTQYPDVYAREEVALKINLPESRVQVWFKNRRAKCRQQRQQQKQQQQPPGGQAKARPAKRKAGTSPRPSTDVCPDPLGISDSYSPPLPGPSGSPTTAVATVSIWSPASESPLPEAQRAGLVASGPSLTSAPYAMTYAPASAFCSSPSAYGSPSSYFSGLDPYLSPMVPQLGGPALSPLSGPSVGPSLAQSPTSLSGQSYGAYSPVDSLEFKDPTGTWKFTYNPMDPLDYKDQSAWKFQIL
# Sequence of ELF4 (Q99607 whole entry): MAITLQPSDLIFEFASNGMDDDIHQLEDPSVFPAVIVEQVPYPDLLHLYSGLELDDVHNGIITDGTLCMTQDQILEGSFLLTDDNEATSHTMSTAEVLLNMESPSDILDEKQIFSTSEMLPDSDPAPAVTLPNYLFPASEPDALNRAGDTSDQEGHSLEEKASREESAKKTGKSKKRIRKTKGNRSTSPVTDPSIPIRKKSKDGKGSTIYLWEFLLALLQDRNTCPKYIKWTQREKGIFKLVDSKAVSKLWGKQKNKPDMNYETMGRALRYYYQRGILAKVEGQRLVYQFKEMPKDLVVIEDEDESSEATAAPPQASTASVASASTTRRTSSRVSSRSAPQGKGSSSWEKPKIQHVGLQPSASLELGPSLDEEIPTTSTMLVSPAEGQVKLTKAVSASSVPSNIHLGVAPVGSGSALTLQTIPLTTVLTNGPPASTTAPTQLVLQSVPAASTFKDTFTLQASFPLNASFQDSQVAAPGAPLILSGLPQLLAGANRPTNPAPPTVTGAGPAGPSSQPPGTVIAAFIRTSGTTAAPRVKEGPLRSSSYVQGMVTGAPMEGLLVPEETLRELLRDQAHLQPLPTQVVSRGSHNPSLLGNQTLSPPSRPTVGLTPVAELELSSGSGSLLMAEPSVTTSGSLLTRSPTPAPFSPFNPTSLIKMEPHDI
sequence,measurement,setting,value
TTTAGT,binding signal,FLI1,"1.13 fold enrichment (6-mer frequency, TF over GST control)"
same,binding signal,GABPA,"1.11 fold enrichment (6-mer frequency, TF over GST control)"
same,binding signal,ELF1,"1.11 fold enrichment (6-mer frequency, TF over GST control)"
same,binding signal,SPI1,"1.07 fold enrichment (6-mer frequency, TF over GST control)"
same,binding signal,SPIB,"1.12 fold enrichment (6-mer frequency, TF over GST control)"
same,binding signal,ELK3,"1.11 fold enrichment (6-mer frequency, TF over GST control)"
same,binding signal,ETV5,"1.04 fold enrichment (6-mer frequency, TF over GST control)"
same,binding signal,HSF1,"1.2 fold enrichment (6-mer frequency, TF over GST control)"
same,binding signal,SPIC,"1.15 fold enrichment (6-mer frequency, TF over GST control)"
same,binding signal,ELF4,"1.04 fold enrichment (6-mer frequency, TF over GST control)"
same,binding signal,ETV2,"1.23 fold enrichment (6-mer frequency, TF over GST control)"
same,binding signal,ELF3,"1.04 fold enrichment (6-mer frequency, TF over GST control)"
same,binding signal,CRX,"1.55 fold enrichment (6-mer frequency, TF over GST control)"
